hNpr1 antagonist = Natriuretic polypeptide receptor (hNpr1) antagonism - Primary qHTS; HEK293 hNpr1 GloSensor cGMP, ANP-stimulated luminescence; Potency, µM (titrated, usually from 46.3 µM), hits mostly inhibitors; actives 1.6% (n = 76,000); calls by dose curve; note: nearly all actives have a fitted effect of over 60% in size
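HEK293 cells stably expressing human Npr1 and cGMP GloSensor pGS-40F, loaded 2 h with 2% GloSensor reagent, given compound 30 min at room temperature. Luminescence read before and 20 min after 0.1 nM hNppA.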
NIH3T3 tox = Cytotoxic Profiling in NIH 3T3 Cell Line of Diverse Libraries Using Quantitative High-Throughput Screening; NIH 3T3 viability, CellTiter-Glo ATP luminescence, 48-72 h; actives 4.3% (n = 94,000); Potency, µM (highest dose often 96.7 µM), actives largely listed as inhibitors; note: nearly all actives have a fitted effect of over 55% in size
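Luminescent ATP readout (CellTiter-Glo, 10 min RT) after 48 or 72 hr compound exposure of NIH 3T3 cells seeded at 400 cells/well in 1536-well format; quantitative HTS.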
GPT2 inhibitor = Primary qHTS assay for inhibitors of Glutamate pyruvate transaminase 2 (GPT2); Alanine aminotransferase 2 (Homo sapiens), Q8TD30; Recombinant GPT2, coupled pyruvate oxidase/HRP Amplex Red fluorescence; Potency, µM (titrated, usually from 57.7 µM), most hits filed as inhibitors; actives 0.25% (n = 100,000); AID 1671188, 2021; note: nearly all actives have a fitted effect of over 60% in size
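Inhibition is scored from Amplex Red fluorescence generated when pyruvate oxidase and HRP act on pyruvate released by GPT2. Reactions contain 10ng/uL enzyme, 250uM a-KG and 2mM L-alanine and run 30 min at room temperature.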
HEK293 tox = Cytotoxic Profiling in HEK 293 Cell Line of Diverse Libraries Using Quantitative High-Throughput Screening; actives 6.6% (n = 94,000); HEK 293 viability, ATP luminescence (CellTiter-Glo), 48-72 h; Potency, µM (highest dose often 115 µM), hits mostly inhibitors; note: nearly all actives have a fitted effect of over 60% in size
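Read-out: CellTiter-Glo ATP luminescence. Cells: HEK 293, 250 cells/well. Exposure: 48 or 72 hr, 37 degree Celsius.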
FLuc inh = Firefly luciferase inhibition profiling of diverse chemical library using quantitative high-throughput screening; Luciferin 4-monooxygenase (Photinus pyralis), P08659; purified P. pyralis luciferase, luminescence, biochemical; Potency, µM (series often up to 115 µM), most hits filed as inhibitors; actives 2.5% (n = 76,000); note: nearly all actives have a fitted effect of over 65% in size
Target sequence (P08659 whole entry, looked up): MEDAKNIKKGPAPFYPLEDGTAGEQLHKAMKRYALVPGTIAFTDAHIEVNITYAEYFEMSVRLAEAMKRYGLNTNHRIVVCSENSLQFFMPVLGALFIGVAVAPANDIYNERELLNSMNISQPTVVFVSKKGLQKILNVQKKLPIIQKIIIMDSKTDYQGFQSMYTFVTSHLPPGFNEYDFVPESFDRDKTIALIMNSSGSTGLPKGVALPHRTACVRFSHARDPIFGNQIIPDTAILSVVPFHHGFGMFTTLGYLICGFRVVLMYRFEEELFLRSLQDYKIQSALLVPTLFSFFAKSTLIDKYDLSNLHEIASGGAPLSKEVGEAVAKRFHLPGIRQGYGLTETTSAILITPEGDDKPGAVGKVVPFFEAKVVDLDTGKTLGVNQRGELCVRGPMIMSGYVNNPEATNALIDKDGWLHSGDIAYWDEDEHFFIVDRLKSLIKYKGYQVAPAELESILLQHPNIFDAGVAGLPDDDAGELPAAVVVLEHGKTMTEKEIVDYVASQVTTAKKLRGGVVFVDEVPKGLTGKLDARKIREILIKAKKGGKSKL
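Purified 10nM P. pyralis luciferase with 10uM D-luciferin and 10uM ATP in 50mM Tris acetate pH 7.5, 10mM Mg acetate, 0.01% Tween-20, 0.05% BSA. qHTS titration; luminescence read by CCD imager.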
Large screens that a line does not name were inactive; ! = repeats disagree. Hits are enriched below; roughly 10% of the tested compounds scored in any of these assays. Unless noted, calls come from the whole dose curve; as a rule, active = well fitted curve in the direction sought with a large enough effect; inconclusive = small, poorly fitted or top-dose-only effect, or another doubt; inactive = no such curve, though single readings can be large; an effect the other way counts as inactive or inconclusive.

Cc1nc(C)c(C(=O)N2CC(Oc3cccc(-c4nc(-c5ccccc5)no4)c3)C2)s1	NIH3T3 tox inconclusive, HEK293 tox 40µM, FLuc inh inconclusive
O=c1n(-c2ccc([N+](=O)[O-])cc2)nc2n1CCN(Cc1ccsc1)C2	NIH3T3 tox inconclusive, HEK293 tox 39.8µM, FLuc inh inconclusive
CC(=O)Nc1ccccc1-c1c(C)nn2c1N(C(=O)Cc1ccccc1)CCC2	NIH3T3 tox inconclusive
CCCCc1cc(C[C@@H]2C[C@H](NC(=O)c3ccco3)C2(C)C)no1	NIH3T3 tox inconclusive, HEK293 tox inconclusive
COc1ccccc1C(=O)N1CCN(Cc2ccccc2-c2ccc(C)c(Cl)c2)CC1	NIH3T3 tox 35µM, HEK293 tox inconclusive (no result: hNpr1 antagonist, FLuc inh)
CC1Oc2ccc(NC(=O)Cc3ccc(F)cc3)cc2CN(CC2CC2)C1=O (centres undefined)	NIH3T3 tox inconclusive, HEK293 tox 40µM
CCc1ccc(S(=O)(=O)c2nnn3c2nc(NCc2ccc(F)cc2)c2ccccc23)cc1	NIH3T3 tox inconclusive (no result: hNpr1 antagonist, FLuc inh)
COCCNC(=O)c1nc2c(o1)CCN(Cc1ccc(OC)cc1)CC2	NIH3T3 tox inconclusive, HEK293 tox inconclusive
CC(C)(C)c1ccc(-c2cc(C[C@H]3CNCC[C@H]3CC(=O)NC3CCCCC3)no2)cc1	NIH3T3 tox 20µM, HEK293 tox 13µM
O=C(Nc1ccc(Cl)cc1)c1nc2c(o1)CCN(Cc1nccs1)CC2	hNpr1 antagonist 2.2µM, NIH3T3 tox inconclusive, HEK293 tox inconclusive, FLuc inh 22µM
O=C(NCc1ccccc1F)C1CCN(c2ccnc3ccnn23)CC1	NIH3T3 tox inconclusive, HEK293 tox 15.8µM (no result: hNpr1 antagonist, FLuc inh)
Cc1cc2c(-c3cccc(S(C)(=O)=O)c3)nc(-c3c(C)noc3C)cc2[nH]1	hNpr1 antagonist inconclusive, NIH3T3 tox 8.9µM, HEK293 tox inconclusive
COCC1CN(C2CCC2)CC12CCN(C(=O)Cc1ccccc1F)CC2 (centres undefined)	NIH3T3 tox inconclusive, HEK293 tox 50µM
Cc1cc(S(=O)(=O)N2CCCC(CCC(=O)N3CCOCC3)C2)n(C)n1 (centres undefined)	none
COc1cccc(-c2ccc(CN3CCCC3C(=O)NCC3CC3)cc2)c1 (centres undefined)	NIH3T3 tox inconclusive, HEK293 tox 44.7µM (no result: hNpr1 antagonist, FLuc inh)
COc1ccccc1-c1[nH]nc2ncc(C(=O)NCc3ccccc3)nc12	HEK293 tox inconclusive
COc1ccccc1Cc1nccc(C2(c3ccccc3Cl)CCNCC2)n1	NIH3T3 tox 22µM, HEK293 tox inconclusive
Cc1ccncc1C(=O)N1CC(N(C)Cc2cccnc2)C1	FLuc inh 35µM
Cc1nn2c(c1-c1ccccc1C(N)=O)N(C(=O)Cc1cccc(F)c1)CCC2	NIH3T3 tox inconclusive
Cc1noc2c(-c3cccnc3NCCN(C)C)cc(-c3ccccc3)nc12	NIH3T3 tox 45µM, HEK293 tox 89µM
Cc1ccc(C(=O)NC2CCCN(c3cc(-c4ccccc4)[nH]n3)C2)cc1F (centres undefined)	NIH3T3 tox inconclusive, HEK293 tox inconclusive
O=C(C[C@@H]1CCNC[C@@H]1Cc1cc(COc2ccccc2)on1)N1CCC(n2c(=O)[nH]c3ccccc32)CC1	none
Cc1cccc(CNC(=O)CCC2CCN(S(=O)(=O)c3ccccc3)CC2)c1	HEK293 tox inconclusive
Cc1ccc(-c2ccccc2CN2CCN(C(=O)NC3CCCC3)CC2)cc1Cl	NIH3T3 tox 20µM, HEK293 tox 22µM (no result: hNpr1 antagonist, FLuc inh)
Cc1cc2c(-c3cccc(O)c3)nc(-c3c(C)noc3C)cc2[nH]1	NIH3T3 tox 35µM, HEK293 tox 45µM
COc1ccc(-c2cc(C(=O)N3CCN(c4ncccn4)CC3)c3cnn(C)c3n2)cc1	NIH3T3 tox inconclusive, HEK293 tox 39.8µM (no result: hNpr1 antagonist, GPT2 inhibitor, FLuc inh)
Fc1ccccc1CN1CCOC[C@H]1c1ncc(-c2cccc(Cl)c2)[nH]1	NIH3T3 tox 79µM, HEK293 tox 79µM
CC1(C(=O)NCc2ccccc2)COCc2cnc(Nc3ccccc3)nc21 (centres undefined)	NIH3T3 tox inconclusive, HEK293 tox inconclusive
O=C(c1n[nH]c2c1CN(Cc1cccnc1)CC2)N1CCOCC1	none
c1ccc(CN2CCNc3cc(-c4cccnc4)ncc3C2)cc1	HEK293 tox inconclusive
COc1ccc(C(=O)NCc2nnc3ccc(-c4ccc(Cl)cc4)nn23)c(C)c1	HEK293 tox inconclusive
Cn1ncc2c(C(=O)NCc3cccs3)cc(-c3ccc(C(F)(F)F)cc3)nc21	NIH3T3 tox inconclusive, HEK293 tox 35µM (no result: hNpr1 antagonist, GPT2 inhibitor, FLuc inh)
O=C(NCC1CCCN(Cc2ncccn2)C1)c1ccc(-c2ccccc2)cc1 (centres undefined)	GPT2 inhibitor inconclusive, HEK293 tox inconclusive
CN1CCC(Cn2ccc3c(N4CCOCC4)nc(-c4cccc5[nH]ncc45)cc32)CC1	NIH3T3 tox 44.7µM, HEK293 tox inconclusive
O=c1ccc(N2CCC(NS(=O)(=O)c3ccc(Cl)s3)CC2)nn1CC1CC1	hNpr1 antagonist inconclusive, NIH3T3 tox inconclusive, HEK293 tox inconclusive
COC(=O)C1=C(C)N=C2SC=C(CC(=O)NCc3ccc(F)cc3)N2C1c1cccc(OC)c1 (centres undefined)	NIH3T3 tox inconclusive, HEK293 tox 40µM
CC1(CNc2ccccc2)COc2ccc(C(=O)NCCOc3ccccc3)cc2N1 (centres undefined)	hNpr1 antagonist inconclusive, NIH3T3 tox 32µM, HEK293 tox 40µM, FLuc inh inconclusive
O=C1CC(c2ccccc2)N(C(=O)CNC(=O)NC2CCCCC2)CCCCCN1 (centres undefined)	none
CN(C)Cc1ccc(C(=O)N[C@@H]2COCC[C@@H]2OCC(=O)O)o1	none
Cc1csc(NC(=O)C2(C)COCc3cnc(Nc4ccccc4)nc32)n1 (centres undefined)	NIH3T3 tox inconclusive, HEK293 tox 79.4µM
COc1ccc(C(=O)N2CCC(n3c(=O)[nH]c4ccccc43)CC2)cc1	none (no result: hNpr1 antagonist, FLuc inh)
O=C1COc2ccc(Nc3cccnc3)nc2CN1Cc1ccc(C(F)(F)F)cc1	NIH3T3 tox inconclusive, HEK293 tox 89.1µM
